# Test results reported in PubChem BioAssay.
# The source made the active and inactive calls. Unless noted, the rule behind the calls is not given here.
# Key:
# [1] = system: Wnt5a (protein binding on small-molecule microarray); test: small molecules binding Wnt5a protein – biophysical, small-molecule microarray, 635/667 nm fluorescence, primary screen (AID 1142); details: 635 nm fluorescence, higher = more signal;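 note: fluorescence read at 667 nm with signal to noise per printed feature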
# [2] = ATP-based viability of Huh7 replicon cells – cell-based, CellTiter-Glo luminescence, basal, 48 h, cytotoxicity control for HCV replication inhibitor project, primary screen (AID 1143); details: higher = more signal, called active from +8 up or from −8 down;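 note: Huh7 hepatoma cells carrying a hepatitis C replication reporter with no stimulus; test concentration not given here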
# [3] = Pseudomonas biofilm growth suppression – PAO1 strain, BacTiter-Glo luminescence, LB-PBS, primary screen (AID 1144); details: P. aeruginosa PAO1 biofilm, 12 h, higher = more signal
# [4] = basal CRE-LacZ reporter activity in PC12 – cell-based, unstimulated, primary screen (AID 1145); details: no forskolin, luminescence, 4.5 h, higher = more signal, called active from +8 up or from −8 down
# [5] = forskolin-driven CRE-LacZ activity in PC12 – cell-based, CRE-LacZ reporter, forskolin-stimulated, primary screen (AID 1146); details: luminescence, 4.5 h, higher = more signal, called active from +8 up or from −8 down;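 note: PC12 cells with 6xCRE LacZ reporter stimulated by forskolin 10 µM; beta-galactosidase reporter signal reflecting CREB driven transcription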
# [6] = molecular target: Streptavidin (Streptomyces avidinii) (UniProt P22629); test: compounds binding control protein streptavidin – biophysical, small-molecule microarray, 635/667 nm fluorescence, artefact control for SMM compound annotation, primary screen (AID 1147); details: higher = more signal;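 note: signal reflects streptavidin binding to arrayed compounds as a control protein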
# Chain of Streptavidin (Streptomyces avidinii) (P22629 whole entry, looked up): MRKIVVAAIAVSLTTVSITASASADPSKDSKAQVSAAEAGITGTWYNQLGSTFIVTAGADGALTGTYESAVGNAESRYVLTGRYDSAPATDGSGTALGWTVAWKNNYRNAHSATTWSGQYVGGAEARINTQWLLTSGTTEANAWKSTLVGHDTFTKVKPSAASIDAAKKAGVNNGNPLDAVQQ
# [7] = probe aInhba binding on compound microarray – biochemical, small-molecule microarray, 635/667 nm fluorescence, primary screen (AID 1148); details: higher = more signal;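 note: score merges 667nm spot fluorescence with signal-to-noise for antibody binding to printed compounds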
# [8] = molecular target: Torsin-1A (Homo sapiens) (UniProt O14656); test: TOR1A wild-type binding on microarray – cell lysate, small-molecule microarray, lysate, 635/667 nm, primary screen (AID 1149); details: COS7 hTOR1A-WT lysate, 635 nm fluorescence, higher = more signal
# Chain of Torsin-1A (Homo sapiens) (O14656 whole entry, looked up): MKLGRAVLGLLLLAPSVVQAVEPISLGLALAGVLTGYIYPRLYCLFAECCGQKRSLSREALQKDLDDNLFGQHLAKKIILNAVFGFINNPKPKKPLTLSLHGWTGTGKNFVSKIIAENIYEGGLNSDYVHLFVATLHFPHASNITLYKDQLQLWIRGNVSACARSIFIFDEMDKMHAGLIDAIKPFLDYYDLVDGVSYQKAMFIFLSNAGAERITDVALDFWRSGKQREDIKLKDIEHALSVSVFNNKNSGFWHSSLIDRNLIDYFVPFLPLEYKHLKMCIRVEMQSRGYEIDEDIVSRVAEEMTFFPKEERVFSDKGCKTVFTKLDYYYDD
# [9] = molecular target: Torsin-1A (Homo sapiens) (UniProt O14656); test: torsin A mutant lysate binding on microarrays – cell lysate, small-molecule microarray, COS7 lysate, 635/667 nm fluorescence, primary screen (AID 1150); details: COS7 hTOR1A mutant lysate, 635 nm fluorescence, higher = more signal;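 note: score pools 667 nm emission and signal to noise measuring lysate protein binding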
# [10] = system: Sonic hedgehog protein (Shh); test: Sonic hedgehog microarray binding compounds – biochemical, small-molecule microarray, 635/667 nm fluorescence, primary screen (AID 1151); details: 635 nm fluorescence, higher = more signal;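 note: Shh protein binding to compounds spotted on small-molecule microarray slides; score combines spot fluorescence intensity with signal-to-noise across triplicate slides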
# [11] = optical density shifts of acrAB sulA E. coli – strain DRC41, OD650, 48 h, E. coli filamentation inducer project, primary screen (AID 1152); details: higher = more signal, called active from +8 up or from −8 down;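 note: E. coli MC1000 strain DRC41 lacking acrAB efflux pump and sulA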
# [12] = probe aLefty1 binding on compound microarray – biochemical, small-molecule microarray, 635/667 nm fluorescence, primary screen (AID 1153); details: higher = more signal;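 note: score merges spot fluorescence with signal-to-noise ratio from the scanned slide images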
# [13] = plasmodial surface anion channel blockers, osmotic lysis – cell-based, P. falciparum Indochina, OD700, 1 h, primary screen (AID 1154); details: P. falciparum Indochina infected RBC osmotic lysis, higher = more signal, called active from +8 up or from −8 down
# [14] = plasmodial surface anion channel blockers, osmotic lysis – cell-based, P. falciparum Indochina, OD700, 2 h, primary screen (AID 1155);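 note: lysis reports solute entry through the parasite surface anion channel PSAC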; details: P. falciparum Indochina infected erythrocytes, higher = more signal, called active from +8 up or from −8 down
# [15] = changes in parasitized red cell lysis, either direction – P. falciparum Indochina, OD700, 3 h, PSAC antagonist project, primary screen (AID 1156); details: P. falciparum-infected erythrocytes, osmotic lysis, higher = more signal, called active from +8 up or from −8 down
# [16] = plasmodial surface anion channel blockers, osmotic lysis – cell-based, P. falciparum Indochina, OD700, 18 h, primary screen (AID 1157); details: P. falciparum Indochina infected erythrocytes, osmotic lysis OD700, 18 h; higher = more signal, called active from +8 up or from −8 down
# [17] = S6 kinase pathway phospho-S6 level changes – cell-based, A549, cytoblot, luminescence, serum-stimulated, primary screen (AID 1158); details: 5 h, higher = more signal;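 note: serum-stimulated A549 lung adenocarcinoma cells; signal is phosphorylated S6 detected by cytoblot immunostaining with HRP secondary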
# [18] = molecular target: NADPH oxidase 2 (Homo sapiens) (UniProt P04839); test: compounds shifting NOX2 Amplex Red fluorescence – cell-based, HEK293-NOX2, PMA-stimulated, NOX inhibitor project, primary screen (AID 1159); details: 45 min, higher = more signal, called active from +8 up or from −8 down; note: test concentration not given here
# Chain of NADPH oxidase 2 (Homo sapiens) (P04839 whole entry, looked up): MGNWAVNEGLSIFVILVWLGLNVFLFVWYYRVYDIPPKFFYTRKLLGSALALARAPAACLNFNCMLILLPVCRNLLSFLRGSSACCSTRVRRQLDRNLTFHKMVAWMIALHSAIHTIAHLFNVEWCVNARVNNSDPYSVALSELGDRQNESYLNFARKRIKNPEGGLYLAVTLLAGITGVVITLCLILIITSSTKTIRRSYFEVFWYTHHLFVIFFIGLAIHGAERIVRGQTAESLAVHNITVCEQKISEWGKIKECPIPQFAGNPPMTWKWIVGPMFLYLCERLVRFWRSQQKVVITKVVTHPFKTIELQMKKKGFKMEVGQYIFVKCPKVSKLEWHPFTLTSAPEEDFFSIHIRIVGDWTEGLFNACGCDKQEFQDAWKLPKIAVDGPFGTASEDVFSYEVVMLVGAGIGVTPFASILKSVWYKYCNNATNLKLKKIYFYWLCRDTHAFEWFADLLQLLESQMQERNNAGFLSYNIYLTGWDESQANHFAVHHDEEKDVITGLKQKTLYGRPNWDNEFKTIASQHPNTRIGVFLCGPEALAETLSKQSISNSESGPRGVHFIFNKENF
# [19] = molecular target: NADPH oxidase 4 (Homo sapiens) (UniProt Q9NPH5); test: compounds shifting NOX4 Amplex Red fluorescence – cell-based, HEK293-NOX4, tetracycline-induced, NOX inhibitor project, primary screen (AID 1160); details: HEK293-NOX4, Amplex Red H2O2 fluorescence, 45 min; higher = more signal, called active from +8 up or from −8 down
# Chain of NADPH oxidase 4 (Homo sapiens) (Q9NPH5 whole entry, looked up): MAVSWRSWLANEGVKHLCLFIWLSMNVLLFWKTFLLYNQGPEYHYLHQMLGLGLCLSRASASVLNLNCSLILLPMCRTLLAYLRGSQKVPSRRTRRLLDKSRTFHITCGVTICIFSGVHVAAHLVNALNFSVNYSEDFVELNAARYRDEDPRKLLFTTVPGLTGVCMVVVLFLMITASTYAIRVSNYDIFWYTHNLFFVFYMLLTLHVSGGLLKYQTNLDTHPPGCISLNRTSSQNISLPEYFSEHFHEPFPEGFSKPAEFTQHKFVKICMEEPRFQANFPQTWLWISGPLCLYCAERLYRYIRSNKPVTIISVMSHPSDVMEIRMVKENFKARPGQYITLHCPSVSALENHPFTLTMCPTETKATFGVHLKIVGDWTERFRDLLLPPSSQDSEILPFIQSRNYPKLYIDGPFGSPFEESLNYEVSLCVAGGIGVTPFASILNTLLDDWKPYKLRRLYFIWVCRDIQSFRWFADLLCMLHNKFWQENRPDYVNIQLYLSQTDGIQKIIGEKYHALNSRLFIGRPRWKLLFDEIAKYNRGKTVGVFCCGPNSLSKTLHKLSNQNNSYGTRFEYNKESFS
# [20] = molecular target: NADPH oxidase 5 (Homo sapiens) (UniProt Q96PH1); test: compounds shifting NOX5 Amplex Red fluorescence – cell-based, HEK293-NOX5, NOX inhibitor project, primary screen (AID 1161); details: HEK293-NOX5, ionomycin, 45 min, higher = more signal
# Chain of NADPH oxidase 5 (Homo sapiens) (Q96PH1 whole entry, looked up): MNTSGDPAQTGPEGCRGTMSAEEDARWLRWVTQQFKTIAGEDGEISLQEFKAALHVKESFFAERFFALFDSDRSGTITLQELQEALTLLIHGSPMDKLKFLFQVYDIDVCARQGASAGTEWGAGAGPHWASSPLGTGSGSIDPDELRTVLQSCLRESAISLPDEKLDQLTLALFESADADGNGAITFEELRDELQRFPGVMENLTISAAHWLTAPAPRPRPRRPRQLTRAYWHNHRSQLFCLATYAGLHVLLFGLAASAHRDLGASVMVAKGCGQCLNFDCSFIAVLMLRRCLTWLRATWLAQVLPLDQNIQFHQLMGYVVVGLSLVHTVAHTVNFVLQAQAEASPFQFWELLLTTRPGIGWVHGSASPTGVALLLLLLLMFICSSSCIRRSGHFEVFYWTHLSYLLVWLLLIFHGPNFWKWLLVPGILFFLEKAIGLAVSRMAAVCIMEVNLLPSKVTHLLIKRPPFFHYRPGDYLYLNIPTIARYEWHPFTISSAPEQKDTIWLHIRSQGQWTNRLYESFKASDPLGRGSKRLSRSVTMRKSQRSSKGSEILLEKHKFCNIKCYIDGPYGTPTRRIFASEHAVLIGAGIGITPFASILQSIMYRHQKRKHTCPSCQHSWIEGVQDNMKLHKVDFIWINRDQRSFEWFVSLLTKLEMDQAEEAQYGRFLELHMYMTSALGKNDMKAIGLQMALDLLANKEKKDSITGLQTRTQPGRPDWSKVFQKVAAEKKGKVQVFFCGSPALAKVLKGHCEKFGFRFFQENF
SMILES,composite z-score [1],z-score [2],z-score [3],z-score [4],z-score [5],composite z-score [6],composite z-score [7],composite z-score [8],composite z-score [9],composite z-score [10],z-score [11],composite z-score [12],z-score [13],z-score [14],z-score [15],z-score [16],z-score [17],z-score [18],z-score [19],z-score [20]
O=C1[C@H]2[C@H]3[C@H](O)[C@H](O)CC(=NO[C@@H]4O[C@H](CO)[C@@H](O)[C@H](O)[C@H]4O)[C@H]3CC[C@H]2C(=O)N1c1cccc(Oc2ccccc2)c1,0.162,-0.31 (inactive),0.257 (inactive),-0.838 (inactive),-0.462 (inactive),0.528,-0.0846,0.625,0.367,1.09,-0.024 (inactive),-0.286,0.257 (inactive),0.452 (inactive),0.253 (inactive),0.207 (inactive),-0.576,0.7 (inactive),0.325 (inactive),-0.54
COC(=O)CC=C[C@@H](C)[C@@H]1C=C[C@H](O)[C@@H](CO)O1,-0.27,0.362 (inactive),-0.159 (inactive),0.648 (inactive),1.03 (inactive),0.89,-0.163,0.473,0.448,0.495,0.372 (inactive),-0.472,0.0339 (inactive),0.447 (inactive),-0.27 (inactive),-0.0707 (inactive),0.338,0.418 (inactive),-0.23 (inactive),0.576
COC(=O)CC=C[C@@H](C)[C@@H](C=NOC[C@H]1O[C@H](c2ccccc2)C=C[C@@H]1Oc1ccc(OC)cc1)NS(=O)(=O)c1ccc(C)cc1,-0.308,-0.588 (inactive),-0.00695 (inactive),3.13 (inactive),0.519 (inactive),-0.184,-0.23,-1.46,0.339,-0.863,-0.272 (inactive),-0.147,4.79 (inactive),1.56 (inactive),0.949 (inactive),0.857 (inactive),0.0859,-0.273 (inactive),0.0179 (inactive),-0.523
CC(C)=CCCC(C)=CCON=C1C[C@@H](O)[C@@H](O)[C@@H]2[C@@H]3C(=O)N(C[C@@H]4CCCO4)C(=O)[C@@H]3CC[C@H]12,0.24,-0.296 (inactive),0.175 (inactive),-0.384 (inactive),0.174 (inactive),0.707,-0.162,1.4,1.33,1.67,-0.249 (inactive),-0.0501,2.57 (inactive),0.847 (inactive),0.193 (inactive),0.55 (inactive),0.659,0.0784 (inactive),0.256 (inactive),-2.11
COC(=O)[C@@H]1CC[C@H](C)[C@@H](c2ccc(C)cc2)N1C(=O)c1ccc(C=NO[C@@H]2O[C@H](COC(C)=O)[C@@H](OC(C)=O)[C@H](OC(C)=O)[C@H]2OC(C)=O)cc1,-0.0196,-3.41 (inactive),-0.553 (inactive),2.22 (inactive),-0.138 (inactive),0.253,-0.0986,0.203,0.121,0.891,-0.492 (inactive),0.0391,-0.013 (inactive),-0.647 (inactive),0.819 (inactive),-1.79 (inactive),1.02,-0.454 (inactive),-0.674 (inactive),-2.1
Cc1ccc(S(=O)(=O)N[C@H]2COC(=O)CC=C[C@@H](C)COC(=O)CC=C[C@@H]2C)cc1,-0.0032,0.319 (inactive),-0.748 (inactive),-0.0223 (inactive),0.113 (inactive),0.407,-0.0645,0.346,-0.534,1.92,0.142 (inactive),-0.296,0.866 (inactive),-0.162 (inactive),-0.424 (inactive),-0.014 (inactive),-0.41,0.225 (inactive),0.684 (inactive),0.238
CC(C)CON=C1C[C@@H](O)[C@@H](O)[C@@H]2[C@@H]3C(=O)N(C[C@@H]4CCCO4)C(=O)[C@@H]3CC[C@@H]12,0.0867,1.13 (inactive),-0.184 (inactive),-0.0246 (inactive),0.436 (inactive),-0.265,-0.0987,-0.25,0.0844,-0.321,0.93 (inactive),-0.0501,-0.441 (inactive),-0.379 (inactive),-0.611 (inactive),-0.21 (inactive),0.324,0.957 (inactive),0.816 (inactive),-0.0365
COC(=O)CC=C[C@@H](C)[C@@H](C=NOC[C@@H](O)[C@H]1O[C@@H]2OC(C)(C)O[C@@H]2[C@H]1O)NS(=O)(=O)c1ccc(C)cc1,0.242,0.0198 (inactive),0.603 (inactive),-0.245 (inactive),0.285 (inactive),-0.0169,0.163,0.92,0.387,0.288,0.463 (inactive),0.165,-0.0598 (inactive),0.0216 (inactive),-0.268 (inactive),0.0967 (inactive),-0.979,0.214 (inactive),0.171 (inactive),0.829
